This is a sample that favours compounds with a hit; in the whole collection about 1.8% have one here.
PDI inh: inhibitors of human protein disulfide isomerase. PDI insulin aggregation turbidity, A650, 90 min. P07237. inhibition, % at 10 µM. 350,000 tested, 0.052% active;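 active = mean inhibition across replicates of 30% or more, whatever share of single replicates reach that level; inconclusive = mean inhibition below 30% while every single replicate reaches 30%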
ERAP1 inh: blocks human ERAP1 aminopeptidase activity; recombinant ERAP1, Leu-AMC fluorescence, 60 min; AID 652197; inhibition, % at 10.7 µM; Q9NZ08; 340,000 tested, 0.15% active;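 active = mean replicate inhibition of at least 30%, or all replicates individually reaching that 30% level; inactive = mean below 30% and not every replicate reaching it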;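 note: 0% = neutral control wells and 100% = L-leucinethiol positive control wells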
DENV2 CPE rescue: inhibitors of DENV2 cytopathic effect; DENV2-infected cells, cytopathic effect rescue, plate reader; CPE inhibition, % at 9.99 µM; 350,000 tested, 1.7% active; AID 651640; in the data active = CPE inhibition above about 20%, passing the limit was not always enough; inconclusive = no clear call, values can overlap the other calls; tested in BHK-21 cells;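 note: 0% = median of neutral control wells and 100% = median of positive control wells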
AF4-AF9 inh: blocks AF4 peptide binding to human AF9. P42568. AlphaScreen, biotin-AF4 peptide binding to FLAG-AF9. inhibition, % at 10 µM. 350,000 tested, 0.47% active;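 active = every replicate reaching a set inhibition limit, whatever the replicate mean, cut at about 25% in these data; inconclusive = mean inhibition reaches that limit but some replicates miss it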;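 note: 0% = plate neutral control median and 100% = total signal loss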
Target sequence (P42568 whole entry, looked up): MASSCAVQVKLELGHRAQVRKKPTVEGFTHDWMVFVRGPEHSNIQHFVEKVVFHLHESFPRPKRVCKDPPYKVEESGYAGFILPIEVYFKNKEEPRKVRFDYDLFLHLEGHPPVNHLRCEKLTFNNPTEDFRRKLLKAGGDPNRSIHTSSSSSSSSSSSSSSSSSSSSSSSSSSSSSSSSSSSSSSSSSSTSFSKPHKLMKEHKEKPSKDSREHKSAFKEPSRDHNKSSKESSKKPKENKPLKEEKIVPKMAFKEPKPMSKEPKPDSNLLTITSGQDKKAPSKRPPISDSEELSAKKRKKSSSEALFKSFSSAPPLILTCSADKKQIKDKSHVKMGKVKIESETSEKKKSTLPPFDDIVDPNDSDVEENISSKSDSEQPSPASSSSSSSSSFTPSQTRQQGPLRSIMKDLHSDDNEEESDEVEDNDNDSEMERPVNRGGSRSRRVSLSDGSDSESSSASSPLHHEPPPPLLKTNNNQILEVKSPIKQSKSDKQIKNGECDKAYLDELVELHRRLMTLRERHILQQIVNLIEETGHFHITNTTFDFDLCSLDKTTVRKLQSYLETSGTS
ERp5 inh: ERp5 (human) disulfide isomerase inhibition | ERp5 insulin aggregation, absorbance 650 nm, 90 min | inhibition, % at 9.99 µM | AID 651711 | Q15084 | 350,000 tested, 0.05% active;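 active = mean replicate inhibition above about 25%, with every replicate also reaching it, limit read from the data, passing the limit was not always enough; inconclusive = only one of those two criteria met; inactive = neither criterion met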
AlphaScreen intf: AlphaScreen signal interference counter-screen hit; AID 720494; shares compounds with AF4-AF9 inh; signal luminescence; 530 tested, 45% active; AC50, µM (titrated, usually from 12 µM), for inactives: top-dose activity change, negative = inhibition; cut-off not given, nearly all actives have AC50 up to about 14 µM
Numbers without * were called inactive; ? = inconclusive; / = no result given.

SMILES	PDI inh	ERAP1 inh	DENV2 CPE rescue	AF4-AF9 inh	ERp5 inh	AlphaScreen intf
Cc1cc2c(cc1C)N[C@]1(C[C@H]3CCCC(=O)N4CC[C@@H](C1)[C@@H]34)C(=NC(C)(C)CC(C)(C)C)N2	5.6	-0.9	-18.4	49.9*	-1.1	-24.1%
CCC[C@@H](CN1CCC[C@H]1CN1C(N)=NC[C@@H]1Cc1ccccc1)N1C[C@@H](Cc2ccccc2)N(CCc2ccc(Cl)c(Cl)c2)C1=N	11.8	3.3	-6.3	29.9*	3.8	-8.7%
COc1ccc(-c2ccc([C@H]3[C@@H](C#N)N(C(=O)NC(C)C)[C@@H]3CO)cc2)cc1	/	1.4	-7.6	-0.3	-2.1	/
Cc1ccc(S(=O)(=O)N2C[C@H](O)COC[C@@H]3O[C@@H](CC(=O)NCc4ccc5c(c4)OCO5)CC[C@H]32)cc1	/	0.3	13.3	8.6	-4.9	/
COC(=O)C[C@@H]1CC[C@@H]2[C@H](COC[C@@H](O)CN2CCC(F)(F)F)O1	/	/	3.1	/	/	/
COc1ccc(NC(=O)Nc2ccc3c(c2)C(=O)N([C@@H](C)CO)C[C@H](C)[C@@H](CN(C)C(=O)Nc2ccc(F)cc2)O3)cc1	/	4.2	-2.6	0.5	-3.7	/
COc1ccccc1N(C(C)=O)C1=C(Cl)C(=O)c2ccccc2C1=O	-104.0	60.5*	3.8	28.2*	-1.0	4.36µM*
CC(C)NC(=O)N(C)C[C@@H]1Oc2ccc(NC(=O)Nc3ccccc3)cc2CC(=O)N([C@@H](C)CO)C[C@@H]1C	/	-2.3	-9.4	-1.9	-2.7	/
C[C@@H]1CN([C@@H](C)CO)C(=O)Cc2cc(NC(=O)NC3CCCCC3)ccc2O[C@H]1CN(C)S(=O)(=O)c1ccccc1	/	-0.6	-0.4	2.2	2.4	/
CCC(=O)N(C)C[C@@H]1Oc2cc(-c3cncnc3)ccc2S(=O)(=O)N([C@H](C)CO)C[C@H]1C	/	6.3	-2.5	2.7	3.9	/
CNC[C@H](Cc1ccccc1)NC[C@@H](Cc1cccc2ccccc12)NCCc1ccc(C)cc1	-3.5	/	2.9	44.6*	-4.0	-23.7%
O=C(COc1cc(F)ccc1[N+](=O)[O-])Nc1ccc(N2CCCCC2)cc1	7.1	4.4	1.4	?	-5.1	-35.4%
CN(C)c1ccc(C(CN)c2c[nH]c3ccccc23)cc1 (configuration not stated)	4.7	3.8	-6.5	30.2*	-1.4	-33.1%
CC1(C)c2[nH]c3ccccc3c2C[C@@H]2C(=O)N(Cc3ccc(F)cc3)C(=O)N21	16.9	1.5	-15.5	4.3	2.7	/
COC(=O)c1cccc(NC(=O)c2ccc3c(c2)C(=O)N(C(C)(C)C)C3=O)c1	11.2	-3.1	?	0.1	-4.3	/
Cc1c(C)n(Cc2ccccc2)c2ccc(C(=O)OCCN(C)C)cc12	7.0	8.7	-5.2	27.7*	4.6	-28.5%
Oc1c(C(c2ccccn2)N2CCCCC2)cc(Cl)c2cccnc12 (configuration not stated)	-1.2	/	0.2	57.7*	-2.8	8.67µM*
CCCC#Cc1ccc2c(c1)O[C@H](CN(C)C(=O)NC(C)C)[C@H](C)CN([C@@H](C)CO)S2(=O)=O	/	-0.1	-7.6	-0.7	-5.3	/
COc1ccc(CN2CC3(C2)CN(Cc2ccc4c(c2)OCO4)[C@H](CO)c2[nH]c4cc(OC)ccc4c23)cc1	/	/	-25.4	35.7*	/	-28.2%
C(=C\c1ccc2ccccc2n1)/c1ccccc1	1.0	-2.2	-9.3	?	4.3	-21.9%
CN1CCN(C(c2ccc(Cl)cc2)c2cc(Cl)c3cccnc3c2O)CC1 (configuration not stated)	17.0	-3.8	?	85.3*	2.9	2.17µM*
COc1ccc(OC)c(C2=NOC(C(=O)Nc3c(C)n(C)n(-c4ccccc4)c3=O)C2)c1 (configuration not stated)	0.2	1.6	81.0*	-7.6	-0.2	4.6%

Screening data as filed in PubChem.
